# This is a sample that favours compounds with a hit; in the whole collection about 10% have one here.
# PLK1 PBD block – blocks phosphopeptide binding to human PLK1 polo-box domain | P53350 | Plk1 PBD binding of FITC phosphopeptide, fluorescence polarization | Potency, µM, inactives show max response, negative = inhibition, actives largely listed as inhibitors | 360,000 tested, 2.8% active | AID 720504; note: potency is the fitted concentration of half-maximal effect; series mostly up to about 57 µM; nearly all actives have a fitted effect of over 65% in size
# VDR inhibitor – vitamin D3 receptor (human) inhibition. VDR-SRC2-3 peptide fluorescence polarization, 2 h. Potency, µM, for the others: max response, negative = inhibition, usual class: inhibitors. 400,000 tested, 0.93% active; note: potency is the fitted concentration of half-maximal effect
#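 Two reagent solutions held at 4 deg C in the dark were dispensed, compounds pinned at 23 nl, and the mixture incubated 2 h at room temperature. Read-out: fluorescence polarization of VDR–SRC2-3 peptide binding.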
# CCT chaperon mod – changes cytosolic chaperonin activity; purified chaperonin ATPase assay, HTRF ADP detection, 30 min; activity change, % (concentration not given with the values), hits read low; 360,000 tested, 0.3% active; AID 651819; in the data active = activity change below about -30%
#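 TRiC (40 or 20 nM final, by batch activity) in 30 mM Tris pH 7.4, 100 mM KCl, 5 mM MgCl2, 1 mM DTT was treated with compound at 76 uM single dose, then 10 uM ATP, 30 min at 37 °C. ADP was read by HTRF Transcreener.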
# Mm-Cpn inhibitor – M. maripaludis TRiC chaperonin inhibition; purified Mm-Cpn ATPase, ADP Transcreener TR-FRET; Potency, µM (doses to about 76.9 µM), for inactives: at the highest dose activity, negative = inhibition, usual class: inhibitors; 330,000 tested, 0.031% active; note: potency is the fitted concentration of half-maximal effect; nearly all actives have a fitted effect of over 80% in size
#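 Purified archaeal chaperonin (25 nM final) was preincubated with compound for 10 min at 37°C, then ATP (10 uM final) was added for 30 min at 37°C in Tris pH 7.4/KCl/MgCl2/DTT buffer. ADP was quantified by HTRF Transcreener TR-FRET.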
# G9a inh – G9a (human) methyltransferase inhibition; Q96KQ7; G9a H3K9 monomethylation, AlphaScreen, 2 h; Potency, µM (series often up to 102 µM), for inactives: top-dose activity, negative = inhibition, usual class: inhibitors; 350,000 tested, 8.8% active; AID 504332; note: potency is the fitted concentration of half-maximal effect; nearly all actives have a fitted effect of over 75% in size
# Target sequence (Q96KQ7 913-1193 limits assumed): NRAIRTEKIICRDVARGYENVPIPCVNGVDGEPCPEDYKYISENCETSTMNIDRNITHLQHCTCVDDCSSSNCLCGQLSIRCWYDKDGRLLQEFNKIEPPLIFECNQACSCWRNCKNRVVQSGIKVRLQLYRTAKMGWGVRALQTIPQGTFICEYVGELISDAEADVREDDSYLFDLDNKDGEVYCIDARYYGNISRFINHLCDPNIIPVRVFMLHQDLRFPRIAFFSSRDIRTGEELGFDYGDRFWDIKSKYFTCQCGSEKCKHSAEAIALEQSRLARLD
#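 Compounds were preincubated with 20 nM G9a for 15 min, after which biotinylated H3K9 peptide (500 nM) and SAM (20 uM) started a 2 h room-temperature reaction. Monomethylated product was quantified by antibody-based AlphaScreen chemiluminescence.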
# Sfp inh – Sfp phosphopantetheinyl transferase inhibition | 310,000 tested, 3.5% active | Biochemical Sfp PPTase activity, qHTS | Q9F4F7 | AID 1490 | Potency, µM, for the others: largest response in the series, negative = inhibition, usual class: inhibitors;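 note: the enzyme is Sfp with the accession as filed and its product quenches rhodamine fluorescence; potency is the fitted concentration of half-maximal effect; 0% = enzyme reaction without inhibitor and -100% = no enzyme wells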
#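 Step 1, compound plus 15 nM Sfp-PPTase, 15 min, room temperature. Step 2, add rhodamine-CoA (5 uM) and BHQ-2-YbbR (12.5 uM). Step 3, read 525/598 nm fluorescence at 0 and 30 min.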
# The depositor's hits bear a star; u = inconclusive; x = no result given; [ ] = remark or other dose. Unless noted, calls come from the whole dose curve; as a rule, active = well fitted curve in the direction sought with a large enough effect; inconclusive = small, poorly fitted or top-dose-only effect, or another doubt; inactive = no such curve, though single readings can be large; an effect the other way counts as inactive or inconclusive. Unless noted, % is set by controls: 0 for no effect and ±100 for the full control effect.
SMILES,PLK1 PBD block,VDR inhibitor,CCT chaperon mod,Mm-Cpn inhibitor,G9a inh,Sfp inh
Cc1ccc(OCc2nc(C#N)c(N3CCN(Cc4ccccc4)CC3)o2)cc1,27µM*,9%,-1,3%,-1%[12.7 µM],2%
c1coc(CN2CCN(C(c3cccs3)c3nnnn3C3CCCC3)CC2)c1 (stereo unspecified),u,4%,-2,1%,50µM*,12%
O=[N+]([O-])c1cc(Cl)cc(/C=N/NC(=S)Nc2ccc(S(=O)(=O)N3CCOCC3)cc2)c1O,17µM*,-13%,-1,1%,16µM*,u
CCOC(=O)C1CCN(C(=O)CC(C)c2ccccc2)CC1 (stereo unspecified),24µM*,u,0,x,7%[59 µM],16%
CSc1ncc(C(=O)Nc2ccccc2C(=O)c2ccccc2)c(C)n1,x,5%,x,x,-23%[59 µM],x
NC(=O)c1ccsc1NC(=O)c1ccc(N2CCCC2=O)cc1,-2%,-10%,-1,0%,45µM*,12%
O=C(O)Cn1c(=O)c(-c2ccccc2)nc2ccccc21,1%,-5%,-1,-1%,x,10%
O=C(NNc1ccnc2cc(Cl)ccc12)C1CCCCC1,-13%,-19%,-5,0%,6%,7%
COc1ccccc1CN1CCN(C2CCN(C(=O)NC(C)C)CC2)C(=O)C1=O,x,19%,x,x,-7%[12.7 µM],x
O=S(=O)(c1cccs1)N1CN(Cc2ccc(F)cc2)c2nc3ccccc3nc21,-6%,-11%,1,1%,17%[59 µM],2%
COc1ccc(C2CC(c3ccccc3)=NN2C(=O)CCC(=O)O)cc1 (stereo unspecified),-14%,-2%,-1,-1%,x,13%
CCc1nc(-c2ccc(C)c(S(=O)(=O)N3CCN(c4ccc(C(C)=O)cc4)CC3)c2)no1,x,6%,x,x,-1%[59 µM],x
COc1ccc(NC(=O)C2CCCCN2N)cc1OC (stereo unspecified),27µM*,-13%,-2,-3%,u,-8%
COc1cccc(OC)c1C(=O)Nc1ccc(-c2nc3ncccc3o2)cc1,x,-1%,x,x,-3%[59 µM],x
CC(=O)Nc1ccc(NC(=O)C(NC(=O)C2CCC(C)CC2)C(C)C)cc1 (stereo unspecified),x,4%,x,x,-31%[59 µM],x
O=C(Nc1cccc(Br)c1)Nc1nc2c(s1)CCCCCC2,x,-7%,x,x,-20%[59 µM],x
COc1ccc(C(CC(=O)N2CCN(c3ccccc3)CC2)c2c(OC)cc(OC)c3ccc(=O)oc23)cc1 (stereo unspecified),-8%,5%,-1,-4%,-8%[59 µM],-3%
Cn1c(=O)oc2cc(S(=O)(=O)CCC(=O)NCc3ccc(Cl)cc3)ccc21,x,17%,x,x,0%[59 µM],x
CCCCCCCCCCCCCCCCn1cc[n+](C)c1,-18%,11%,-2,0%,-11%,22µM*
COc1ccc(C(=O)N2CCC3(CCN(CC(C)C)CC3)CC2)cc1,x,-2%,x,x,-25%[12.7 µM],31%
CC(=O)c1ccc(NC(=O)CSc2ccsc2[N+](=O)[O-])cc1,-19%,7%,-3,-1%,50µM*,-10%
COCCN1C(=O)Cc2c1nc(N)c1c(N)nc(N3CCN(c4ccc(F)cc4)CC3)c(C#N)c21,-25%,-11%,-1,1%,35µM*,21%
COc1ccc(C=C2SC(=O)NC2=O)cc1OC,-5%,3%,0,x,x,x
Cc1noc(C)c1-c1ccc2ncnc(NCc3cccc(F)c3)c2c1,x,x,x,x,x,-27%
O=C(Cc1ccc(F)cc1)OCN1C(=O)c2ccccc2C1=O,3%,-18%,-2,1%,28µM*,-13%
SMILES,PLK1 PBD block,VDR inhibitor,CCT chaperon mod,Mm-Cpn inhibitor,G9a inh,Sfp inh
O=C(O)CCC(=O)Nc1ccc(NC(=O)c2ccc(Cl)cc2Cl)c(Cl)c1,21µM*,-11%,-135*,-11%,-2%,5%
Clc1ccc(OCCCc2nc(-c3ccncc3)no2)c(Cl)c1,-9%,-7%,-2,-3%,x,-22%
COc1cc(NC(=O)CCNS(=O)(=O)c2ccc3c(c2)CCN3C(=O)C2CC2)cc(OC)c1,x,2%,x,x,10%[59 µM],x
O/N=C/c1cc(Br)ccc1OCc1ccc(F)cc1,-25%,u,0,x,x,x
CCN(CC)S(=O)(=O)c1nnc(NC(=O)COc2ccccc2F)s1,x,-3%,x,x,u,x
COc1ccc(Cl)cc1NC(=O)c1ncn(-c2ccccc2)n1,x,10%,x,x,1%[59 µM],x
CSCCC(=O)Nc1nc(-c2ccccn2)cs1,u,u,-9,0%,8.9µM*,-68%
COC(=O)c1cc(NC(=O)Cn2ncc3c2-c2ccccc2OC3)cc(C(=O)OC)c1,x,-11%,x,x,10%[59 µM],x
c1ccc(-c2nc(-c3ccccc3)c(NC3CCCCC3)o2)cc1,x,u,x,x,x,15%
CCc1ccc2c(CN3CCN(Cc4ccccc4)CC3)cc(=O)oc2c1,-8%,5%,-3,0%,71µM*,-2%
COc1cccc(N2CCN(C(=O)c3cc(-c4ccc(F)cc4)[nH]c3C)CC2)c1,4%,-21%,-4,-10%,u,-8%
Cc1ccc(C(C[N+](=O)[O-])c2c(C)[nH]n(-c3ccccc3)c2=O)cc1 (stereo unspecified),-28%,45µM*,-9,-7%,u,-16%
N#C/C(=C/c1ccncc1)c1nc2ccccc2s1,-9%,71µM*,-3,-3%,-42%[59 µM],-13%
CS(=O)(=O)c1ccc(N)c(SSc2cc(S(C)(=O)=O)ccc2N)c1,0.95µM*,25µM*,-2,-6%,u,x
COc1ccccc1CNC(=O)CCNS(=O)(=O)c1ccc2c(c1)CCCC(=O)N2,x,4%,x,x,-12%[59 µM],x
Cc1ccccc1NC1=C/C(=N\S(=O)(=O)c2ccc(C(=O)O)cc2)c2ccccc2C1=O,-28%,u,-2,-9%,32µM*,-28%
CCN(CC)C(=O)N1c2ccccc2C=Cc2ccccc21,-4%,11%,-2,0%,24%,0%
CCN(C(=O)CCS(=O)(=O)c1cccc2nonc12)c1ccc(C)c(C)c1,-12%,7%,-1,2%,16µM*,3%
O=C(NC(=S)Nc1ccc(N2CCOCC2)cc1)c1ccco1,-10%,-13%,-2,3%,u,u
